Results on 10 compounds are retold here after PubChem BioAssay (NCI).

Test systems include SR leukemia; RPMI-8226 leukemia; OVCAR-8 ovarian; OVCAR-5 ovarian; OVCAR-4 ovarian; SK-OV-3 ovarian; IGROV1 ovarian; OVCAR-3 ovarian; HS 578T breast; NCI/ADR-RES ovarian.
Holding throughout (test): NCI-60 one-dose screen, 48 h (100 = growth as untreated, 0 = no growth, -100 = all killed)
Holding throughout (conditions): 10 µM unless noted

Structures are written as SMILES. Values joined by “and” are separate entries in the source; they are usually repeats but may differ in a detail not shown here. Identical values can stand only once. About 83,000 compounds went through this panel and 20% of them were active in at least one assay; those are over-represented in the sample as a whole.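 Negative percent growth values reflect cell death: -40 means 40% of the cells present at the start died, and -100 means all died.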 Active and inactive are the calls of the source. Rule for the calls: active = growth percent below 10; inactive = the rest.

For `O=C(NNc1ccccc1)c1ncc[nH]1`, the growth with SR leukemia was 104% (inactive); in the assay with RPMI-8226 leukemia it was 53.5% (inactive); with OVCAR-8 ovarian, 80.9% (inactive); in the assay on OVCAR-5 ovarian, 65.3% (inactive); in the assay with OVCAR-4 ovarian, 48.4% (inactive); with SK-OV-3 ovarian, 81.2% (inactive). For the same compound, the growth in the assay on IGROV1 ovarian is 71.1% (inactive); with OVCAR-3 ovarian, 64.3% (inactive); in the assay with HS 578T breast, 89.2% (inactive); in the assay on NCI/ADR-RES ovarian, 78.6% (inactive).
In the case of `COc1ccc(/C=C/C(=O)c2cc3c(N)c(C(=O)Nc4ccccc4)sc3nc2C)cc1`, the growth is 23.4% (inactive) in the assay with SR leukemia; -13.3% (active) with RPMI-8226 leukemia; 3.29% (active) in the assay on OVCAR-8 ovarian; 39.3% (inactive) in the assay on OVCAR-5 ovarian; 49.3% (inactive) with OVCAR-4 ovarian; 33% (inactive) in the assay on SK-OV-3 ovarian. Besides, the growth in the assay with IGROV1 ovarian is 31% (inactive); in the assay on OVCAR-3 ovarian, -16.6% (active); in the assay on HS 578T breast, 14.6% (inactive); with NCI/ADR-RES ovarian it was 2.9% (active).
As for `CCCCCCCCCCCCCCCC[N+](C)(C)CCN(Cc1ccc(OC)cc1)c1ncccn1`, the growth in the assay with SR leukemia is -45.2% (active) and 56.8% (inactive); in the assay with RPMI-8226 leukemia it was 27.2% (inactive); in the assay with OVCAR-8 ovarian it was -72.8% (active) and 56.4% (inactive); with OVCAR-5 ovarian, -37% (active) and 67.2% (inactive); in the assay with OVCAR-4 ovarian, -8.05% (active) and 31.3% (inactive); with SK-OV-3 ovarian it was 14.6% (inactive) and 67.4% (inactive). The growth was -70.4% (active) in the assay with IGROV1 ovarian; -100% (active) and 45.5% (inactive) in the assay with OVCAR-3 ovarian; -72.9% (active) and 84.5% (inactive) in the assay with HS 578T breast; 72.2% (inactive) and 105% (inactive) with NCI/ADR-RES ovarian.
As to `O=S(=O)(O)c1ccc(N=Nc2ccc(N=Nc3cccc4ccccc34)c(S(=O)(=O)O)c2)cc1`, the growth was 99.4% (inactive) in the assay on SR leukemia; 108% (inactive) in the assay with RPMI-8226 leukemia; 101% (inactive) in the assay with OVCAR-8 ovarian; 103% (inactive) in the assay with OVCAR-5 ovarian; 93.2% (inactive) in the assay on OVCAR-4 ovarian; 85.4% (inactive) with SK-OV-3 ovarian. For the same compound, the growth was 96.3% (inactive) in the assay with IGROV1 ovarian, 103% (inactive) with OVCAR-3 ovarian, 104% (inactive) with HS 578T breast and 103% (inactive) with NCI/ADR-RES ovarian.
As for `O=C1/C(=C/c2ccc(-c3ccccc3C(F)(F)F)o2)SC(=S)N1CCc1ccc(O)cc1`, the growth is 14.2% (inactive) with SR leukemia; 69.8% (inactive) with RPMI-8226 leukemia; 57.6% (inactive) in the assay on OVCAR-8 ovarian; 77.4% (inactive) in the assay with OVCAR-5 ovarian; 44.8% (inactive) in the assay with OVCAR-4 ovarian; 64% (inactive) in the assay on SK-OV-3 ovarian. Further, the growth was 12.5% (inactive) with IGROV1 ovarian, 43.4% (inactive) in the assay with OVCAR-3 ovarian, 47.7% (inactive) in the assay with HS 578T breast and 43.9% (inactive) with NCI/ADR-RES ovarian.
As for `CCCO/N=C/c1ccccn1`, the growth was 93.4% (inactive) in the assay with SR leukemia; 101% (inactive) in the assay with RPMI-8226 leukemia; 103% (inactive) and 107% (inactive) in the assay with OVCAR-8 ovarian; 106% (inactive) and 100% (inactive) in the assay with OVCAR-5 ovarian; 97.4% (inactive) in the assay with OVCAR-4 ovarian; 101% (inactive) and 89.7% (inactive) in the assay on SK-OV-3 ovarian. Further, the growth was 107% (inactive) and 101% (inactive) in the assay with IGROV1 ovarian; 105% (inactive) and 113% (inactive) with OVCAR-3 ovarian; 102% (inactive) and 104% (inactive) with HS 578T breast; 101% (inactive) and 99.5% (inactive) in the assay on NCI/ADR-RES ovarian.
In the case of `COc1ccccc1/C=C1\COc2ccc(O)cc2C1=O`, the growth in the assay with SR leukemia is 11.5% (inactive); in the assay on RPMI-8226 leukemia, 4.74% (active); in the assay with OVCAR-8 ovarian, 49.4% (inactive); with OVCAR-5 ovarian it was 103% (inactive); in the assay with OVCAR-4 ovarian, 81.2% (inactive); with SK-OV-3 ovarian, 99.1% (inactive). The growth in the assay on IGROV1 ovarian is 84.7% (inactive); in the assay with OVCAR-3 ovarian it was 76.2% (inactive); in the assay with HS 578T breast, 83.5% (inactive); in the assay with NCI/ADR-RES ovarian, 38.1% (inactive).
As to `CCCCC#Cc1c(/C=C(\CCCC)SCC)n(C)c(=O)[nH]c1=O`, the growth in the assay with SR leukemia is 93.4% (inactive); in the assay on RPMI-8226 leukemia, 85.5% (inactive); in the assay with OVCAR-8 ovarian, 76.8% (inactive); in the assay with OVCAR-5 ovarian, 99.3% (inactive); in the assay with OVCAR-4 ovarian, 90.7% (inactive); in the assay on SK-OV-3 ovarian, 106% (inactive). Moreover, the growth in the assay on IGROV1 ovarian is 73.6% (inactive); with OVCAR-3 ovarian, 88.5% (inactive); in the assay on HS 578T breast, 95.9% (inactive); in the assay on NCI/ADR-RES ovarian, 95.6% (inactive).
With `COc1ccc(-c2ccccc2)cc1-c1c(Nc2cc(Cl)cc(Cl)c2O)c(=O)c1=O`, the growth was 23.2% (inactive) with SR leukemia; 25.4% (inactive) with RPMI-8226 leukemia; 12.3% (inactive) in the assay on OVCAR-8 ovarian; 28.7% (inactive) in the assay on OVCAR-5 ovarian; 16.8% (inactive) in the assay on OVCAR-4 ovarian; -10.8% (active) in the assay with SK-OV-3 ovarian. The growth is 31% (inactive) in the assay with IGROV1 ovarian, 5.32% (active) in the assay on OVCAR-3 ovarian, 3.42% (active) in the assay with HS 578T breast and 1.38% (active) in the assay with NCI/ADR-RES ovarian.
As to `CCCNNC(=O)/C=C/c1ccc(CNCCc2c(C)[nH]c3ccccc23)cc1`, the growth is 20.1% [2.5 µM] (inactive) in the assay with SR leukemia; 16.3% [2.5 µM] (inactive) in the assay with RPMI-8226 leukemia; 10.8% [2.5 µM] (inactive) with OVCAR-8 ovarian; 1.96% [2.5 µM] (active) in the assay with OVCAR-5 ovarian; 41.6% [2.5 µM] (inactive) with OVCAR-4 ovarian; 0.0389% [2.5 µM] (active) in the assay with SK-OV-3 ovarian. Further, the growth was 9.05% [2.5 µM] (active) in the assay with IGROV1 ovarian, 19.8% [2.5 µM] (inactive) in the assay with OVCAR-3 ovarian, 35.3% [2.5 µM] (inactive) in the assay on HS 578T breast and 50% [2.5 µM] (inactive) in the assay on NCI/ADR-RES ovarian.
